From PubChem BioAssay
Pf growth 96h – P. falciparum growth inhibition at 96 hours; Potency, µM (titrated, usually from 28.7 µM), inactives show at the top dose activity change, negative = inhibition, actives largely listed as inhibitors; P. falciparum luciferase reporter growth, 96 h; AID 504834; 6.9% of 320,000 active; further: potency means the concentration at half of the fitted maximal effect
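96 h incubation, 37 C, 5% CO2, of luciferase-reporter P. falciparum-infected RBCs (2% hematocrit, 0.05% parasitemia final) with test compounds; endpoint luminescence.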
HCMV antiviral – human cytomegalovirus inhibition. HFF cells, HCMV-luciferase reporter, 72 h; active compounds read low. 4.5% of 410,000 active. activity change, negative = inhibition, % at 57.5 µM; in the data active means activity change below about -60%; inconclusive means no clear call, values can overlap the other calls; inactive means above about -39%
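Inhibition of viral replication was scored as loss of reporter luminescence in HFFs infected with HCMV-luciferase (MOI 1 PFU/cell) for 72 h; compounds tested at 2 doses, normalized to buffer and Salinomycin controls.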
HCV inhibitor – HCV inhibition; AID 651820; Potency, µM (doses to about 41.8 µM), inactives show top-dose activity change, negative = inhibition, actives largely listed as inhibitors; Huh7.5.1 HCVcc-Cre infection, luciferase reporter, 44 h; 3.4% of 340,000 active; further: potency means the concentration at half of the fitted maximal effect
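Seed cells (1,000/well) for 4 h; treat with compound and infect with HCVcc-Cre, moi about 0.5. Incubate 44 h, then detect luciferase activity.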
Pf growth 48h – P. falciparum growth inhibition at 48 hours (one generation) | Potency, µM (series often up to 28.7 µM), for the others: top-dose activity change, negative = inhibition, usual class: inhibitors | P. falciparum luciferase growth in erythrocytes, 48 h | AID 504832 | 5.9% of 310,000 active; further: potency means the concentration at half of the fitted maximal effect
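Luciferase-expressing parasites in RBCs, 2% Hct / 0.1% parasitemia final; RPMI 1640 + 0.5% Albumax; 37 C, 5% CO2, one generation; luminescence read-out, lower signal = inhibition.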
* hit, by the source's call; ! = not confirmed by another sample; [ ] = dose if it differs, or a comment. Rows were chosen to be rich in hits. Some 13% of all compounds tested hit in one or more screens of this group. Unless noted, the call rests on the fitted dose curve; in most records, active means well fitted inhibition curve with a large enough effect; inconclusive means small, poorly fitted or top-dose-only effect, or another doubt; inactive means no such curve, though single readings can be large or run the other way. On the % scale 0 is the no-effect control and ±100 the full control effect.

What do the screens show for `COCC(C)NCc1ccccc1C` (configuration not stated)?
Pf growth 96h: 12µM*; HCMV antiviral: -4; HCV inhibitor: 10%; Pf growth 48h: 10%

Results for CCOc1ccc(OCC)c(NC(=O)CCC(=O)N2CCOc3ccccc32)c1 ?
HCMV antiviral: -11

Results for COCCn1c(SCC(=O)NCCc2ccccc2)nnc1-c1ccco1 ?
Pf growth 96h: 1%[5.75 µM]; HCMV antiviral: -1; HCV inhibitor: 5%; Pf growth 48h: 7%

Results for CCOc1cc(CN2CCCC(CNC(=O)c3ccc(F)cc3)C2)ccc1OC (configuration not stated) ?
Pf growth 96h: inconclusive; HCMV antiviral: -3; HCV inhibitor: 3%; Pf growth 48h: inconclusive

How did CCCS(=O)(=O)N1CCCC(C(=O)NCCCN(CC)c2cccc(C)c2)C1 (configuration not stated) do in these assays?
Pf growth 96h: inconclusive; HCMV antiviral: -17; HCV inhibitor: -20%; Pf growth 48h: -14%

How did CC1(C)OC2CC3C4CCC5=CC(=O)C=CC5(C)C4(F)C(O)CC3(C)C2(C(=O)CO)O1 (configuration not stated) do in these assays?
HCMV antiviral: 65

What do the screens show for `Cc1ccc(OCC(=O)N2CCOCC2)cc1C`?
Pf growth 96h: 33%; HCMV antiviral: -14; HCV inhibitor: 6%; Pf growth 48h: 43%

Results for COC(=O)c1ccc(C(=O)OC)c(NC(=S)N2CCC(C)CC2)c1 ?
Pf growth 96h: 7.4µM*; HCMV antiviral: -16; HCV inhibitor: 11%; Pf growth 48h: -25%

Results for C#CCOCCOCCOCCNc1nc(N2CCN(C(=O)CCCCCCCCCCNC(=O)Cn3cc(C[C@@H](C)O)nn3)CC2)nc(N2CCN(C(=O)CCCCCCCCCCNC(=O)[C@@H]([C@H](C)CC)n3cc(CCCCCN)nn3)CC2)n1 ?
Pf growth 96h: inconclusive; HCV inhibitor: inconclusive; Pf growth 48h: 2.3µM*

Results for CC(C)C(=O)N1CCN(c2nc3ccc(Cl)cc3s2)CC1 ?
Pf growth 96h: 79%; HCMV antiviral: -10; HCV inhibitor: inconclusive; Pf growth 48h: 96%

How did CC[n+]1ccc(C)c2cc(P(=O)(c3ccccc3)c3ccccc3)ccc21 do in these assays?
Pf growth 96h: inconclusive; HCMV antiviral: 0; HCV inhibitor: -20%; Pf growth 48h: 13µM*

How did COc1ccc(C)cc1S(=O)(=O)N(CC(=O)Nc1cc([N+](=O)[O-])ccc1C)c1ccc(C)c(C)c1 do in these assays?
Pf growth 96h: inconclusive; HCMV antiviral: -12; HCV inhibitor: inconclusive; Pf growth 48h: 10µM*

Results for Cc1ccn2c(=O)cc(CSc3nnc(C)s3)nc2c1 ?
HCMV antiviral: 8

What do the screens show for `CCCn1nnc(NC(=O)c2ccc(OCC)c(Cl)c2)n1`?
Pf growth 96h: 20%; HCMV antiviral: -1; HCV inhibitor: inconclusive; Pf growth 48h: 13µM*

What do the screens show for `Cc1onc(-c2ccccc2Cl)c1C(=O)N1CCN=C1SCc1cccnc1`?
Pf growth 96h: 2.1µM*; HCMV antiviral: 33; HCV inhibitor: 11%; Pf growth 48h: 5%

Results for COc1ccc(NC(=O)Cc2ccc(Cl)cc2)cc1S(=O)(=O)N1CCCCC1 ?
Pf growth 96h: 10µM*; HCMV antiviral: inconclusive; HCV inhibitor: 14µM*; Pf growth 48h: inconclusive

Results for COc1cc(NC(=O)[C@@H](NC(=O)c2ccco2)C(C)C)c(OC)cc1NC(=O)c1ccccc1 ?
Pf growth 96h: inconclusive; HCMV antiviral: -37; HCV inhibitor: 7.9µM*; Pf growth 48h: inconclusive

How did COc1ccc2c(COC(=O)c3cccc(S(=O)(=O)NCC(C)C)c3)cc(=O)oc2c1 do in these assays?
Pf growth 96h: inconclusive; HCMV antiviral: inconclusive; HCV inhibitor: 2%; Pf growth 48h: 9.3µM*

Results for COc1ccc([C@@H]2C(C(=O)N3CCCC3)CC(=O)N2C(=O)CCc2ccccc2)cc1 (some centres not stated) ?
HCMV antiviral: -3

How did CCCC(=O)OC[C@H]1CN(C2CCCC2)S(=O)(=O)c2c(Oc3ccccc3)cccc2O1 do in these assays?
HCMV antiviral: 23

How did Cc1cc(C)cc(NC(=O)CN(C)S(=O)(=O)c2ccc3c(c2)CCC(=O)N3)c1 do in these assays?
HCMV antiviral: 9

What do the screens show for `O=C(c1c(F)cccc1F)N(Cc1cccs1)C1CCCC1`?
Pf growth 96h: 31%; HCMV antiviral: -35; HCV inhibitor: inconclusive; Pf growth 48h: -12%

Results for Cc1ccc(NC(=O)c2ncn[nH]2)cc1 ?
Pf growth 96h: -24%; HCMV antiviral: -40; HCV inhibitor: 3%; Pf growth 48h: 51%

Results for COC(=O)c1[nH]c2cccc(C)c2c1NC(=O)CN1CCN(c2ccccc2OC)CC1 ?
Pf growth 96h: -24%; HCMV antiviral: inconclusive; HCV inhibitor: -17%; Pf growth 48h: inconclusive

How did CCCc1cc(N2CCN(c3ccc(OC)cc3)CC2)n2cnnc2n1 do in these assays?
HCMV antiviral: -78*

Results for CCN(CC)CCNC(=O)C(=O)NCC(c1cccnc1)N1CCN(c2ccccc2)CC1 (configuration not stated) ?
HCMV antiviral: 7

What do the screens show for `O=C(Nc1ccc(F)cc1)Nc1nnc(SCC(=O)N2CCCCC2)s1`?
HCMV antiviral: -75*

How did COC(=O)c1c(-c2ccsc2)sc2ccc(-c3cc(OC)c(OC)c(OC)c3)cc12 do in these assays?
HCMV antiviral: -18; HCV inhibitor: inconclusive

How did O=C(c1ccccc1)c1ccc(Cn2cc(-c3ccccc3)nn2)cc1 do in these assays?
Pf growth 96h: 56%; HCMV antiviral: inconclusive; HCV inhibitor: 1.4µM*; Pf growth 48h: 37%

How did COc1ccc(-c2ccc([C@H]3[C@H]4C=CC[C@@H](C)[C@@H]4C(=O)N3Cc3ccccc3)c(F)c2)cc1 do in these assays?
Pf growth 96h: inconclusive; HCMV antiviral: 26; HCV inhibitor: inconclusive; Pf growth 48h: 12µM*

How did CN(C)C(=O)C(Sc1ccc(S(=O)(=O)N2CCCC2)cn1)c1ccccc1 (configuration not stated) do in these assays?
Pf growth 96h: inconclusive; HCMV antiviral: -33; HCV inhibitor: inconclusive; Pf growth 48h: 15µM*

How did CCCOc1ccccc1C1NC(=O)NC(C)=C1C(=O)OCCOC(C)C (configuration not stated) do in these assays?
Pf growth 96h: 12µM*; HCMV antiviral: -12; HCV inhibitor: -7%; Pf growth 48h: inconclusive

How did CCn1cc(C(=O)NCCc2ccccc2)c(=O)c2cc(S(=O)(=O)N(C)C)ccc21 do in these assays?
Pf growth 96h: 13µM*; HCMV antiviral: -18; HCV inhibitor: 8%; Pf growth 48h: inconclusive

What do the screens show for `Cc1cc(C)cc(NS(=O)(=O)c2ccc3[nH]cc(C(=O)NCc4ccco4)c(=O)c3c2)c1`?
Pf growth 96h: 122%; HCMV antiviral: -73*!; HCV inhibitor: -22%; Pf growth 48h: inconclusive

Results for O=C(NCCCN1CCCC1)c1ccc2c(c1)N(Cc1ccccc1F)C(=O)c1ccccc1S2(=O)=O ?
Pf growth 96h: -18%; HCMV antiviral: 0; HCV inhibitor: inconclusive; Pf growth 48h: 10µM*

How did Cc1cc(C)cc(NC(=O)C(C)N2Cc3ccccc3C2=O)c1 (configuration not stated) do in these assays?
HCMV antiviral: -7

How did Cc1cc(OCCOCCN2CCCC2)ccc1C(C)C do in these assays?
Pf growth 96h: 10µM*; HCMV antiviral: 30; HCV inhibitor: inconclusive; Pf growth 48h: inconclusive

Results for O=C1CN(C(=O)COc2ccc(Cl)cc2)C(c2ccc(F)cc2)c2cc(Cl)ccc2N1 (configuration not stated) ?
HCMV antiviral: 6

What do the screens show for `Cc1cccc(Cc2c(C)nc3nc(SCc4ccccc4F)nn3c2C)c1`?
HCMV antiviral: 23

How did Cc1ccccc1NS(=O)(=O)c1ccc2[nH]cc(C(=O)NC3CCCCC3)c(=O)c2c1 do in these assays?
Pf growth 96h: 12µM*; HCMV antiviral: 36; Pf growth 48h: 12µM*
